In PubChem BioAssay AID1030 (National Center for Advancing Translational Sciences (NCATS), 2008):
Screen size: about 220,000 compounds; about 16,000 (7.3%) were called active. Inconclusive results (about 25%) are left out. Calls follow the shape of the dose curve; as a rule, active = well fitted inhibition curve with a large enough effect (not every such curve was filed as active); inconclusive = small, poorly fitted or top-dose-only effect, or another doubt; inactive = no such curve, though single readings can be large or run the other way. The full list was thinned out, with actives kept by preference.

biological target: Aldehyde dehydrogenase 1A1 (Homo sapiens) (UniProt P00352); assay: qHTS Assay for Inhibitors of Aldehyde Dehydrogenase 1 (ALDH1A1); conditions: Purified ALDH1A1, NADH fluorescence, propionaldehyde substrate; series mostly up to 75.3 µM
Sequence (P00352 whole entry, looked up): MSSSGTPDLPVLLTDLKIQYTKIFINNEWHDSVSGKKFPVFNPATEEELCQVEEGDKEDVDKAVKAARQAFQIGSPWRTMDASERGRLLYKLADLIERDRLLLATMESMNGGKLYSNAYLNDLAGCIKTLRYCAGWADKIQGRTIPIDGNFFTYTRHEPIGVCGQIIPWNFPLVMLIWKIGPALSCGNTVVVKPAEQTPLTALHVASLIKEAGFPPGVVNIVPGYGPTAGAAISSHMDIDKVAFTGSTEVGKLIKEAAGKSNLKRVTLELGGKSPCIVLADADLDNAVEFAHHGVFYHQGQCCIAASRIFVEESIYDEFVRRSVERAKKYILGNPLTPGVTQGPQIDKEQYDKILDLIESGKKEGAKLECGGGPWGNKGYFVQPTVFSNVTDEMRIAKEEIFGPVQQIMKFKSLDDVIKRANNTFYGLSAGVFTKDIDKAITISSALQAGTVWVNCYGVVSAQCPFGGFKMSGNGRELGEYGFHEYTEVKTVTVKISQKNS
Potency is read from the fitted curve at half-maximal effect.

Potency, inactive:
Cc1ccc(N2C(=O)C(NC(=O)c3c(F)cccc3F)(C(F)(F)F)C3=C2CC(C)(C)CC3=O)cc1 (centres undefined), Cc1ccc(S(=O)(=O)NCC(=O)OCC(=O)N2CCc3ccccc32)cc1, CCN(C(=O)COC(=O)c1c(NC(C)=O)sc(C)c1C)C1CCS(=O)(=O)C1 (centres undefined), COc1ccc(Cl)cc1-n1c(C)cc(C(=O)OCC(=O)N2CC(=O)Nc3ccccc32)c1C, C=C1O[C@@](CO)(n2cnc3c(N)ncnc32)[C@H](O)[C@@H]1O, COC(=O)c1ccc(NC(=S)Nc2cccc(C)n2)cc1, O=C(COC(=O)c1ccccc1F)Nc1cc(S(=O)(=O)N2CCOCC2)ccc1N1CCCC1, CC(NC(=S)NC1CCCCC1)C(c1ccccc1)N1CCOCC1 (centres undefined), Cn1c(=O)[nH]c(=O)c2c1nc(NCCCn1ccnc1)n2Cc1cccc(Br)c1, O=C(c1ccc(F)cc1)c1cn(Cc2ccc(F)cc2)c2cc3c(cc2c1=O)OCCO3, CCN(C(=O)CN1CCN(Cc2ccccc2)CC1)c1c(N)n(Cc2ccccc2)c(=O)[nH]c1=O, O=C(/C=C/c1ccccc1)c1ccccc1O, COc1ccc(NC(=O)CN(C)CC(=O)Nc2cccc(C(F)(F)F)c2)cc1, O=C(CCCc1ccccc1)NCc1ccccc1, O=C(Nc1ccc2c(c1)OCO2)c1ccc(N2C(=O)c3ccccc3C2=O)cc1, CCOC(=O)N1CCN(C(=O)Cn2cnc3ccccc3c2=O)CC1, O=C(Cn1ncc(N2CCCC2)c(Br)c1=O)c1ccc(Cl)cc1, O=C(CCS(=O)(=O)c1ccccc1Cl)Nc1ccc(S(=O)(=O)Nc2ncccn2)cc1, COc1cc(Cl)c(S(=O)(=O)n2cnc(C)c2)cc1Cl, CCn1c(SCC(=O)Nc2nccs2)nnc1-c1ccco1, COC(=O)c1ccc(OCC(O)CN(CCO)CC(O)Cn2ccc3ccccc32)cc1 (centres undefined), Cn1c(CCC(=O)Nc2ccccc2F)nnc1SCC(=O)Nc1ccccc1Cl, C=CCO/N=C/C1=C(O)C(C(=O)OC)C(C)(C)CC1=O (centres undefined), CC1CCCN(C(=O)Cn2c(=O)oc3ccccc32)C1 (centres undefined), COc1cc(C(=O)N2CCOCC2)cc(OC)c1OC, Cc1ccnc(NS(=O)(=O)c2ccc(NC(=O)c3ccc(S(=O)(=O)N(C)C)cc3)cc2)n1, CCN(CC)S(=O)(=O)c1ccc(OC(C)C)c(N)c1, COc1ccc2nc(Nc3nc(-c4ccncc4)cs3)sc2c1, Cn1cccc1C(=O)N1CCC[C@@]2(CCN(Cc3nccs3)C2)C1, CCOC(=O)C1=C(CN2CCc3ccccc32)NC(=O)NC1c1cccc([N+](=O)[O-])c1 (centres undefined), CCOc1ccccc1N=C1NC(=O)CS1, COc1ccc(C2=NN(c3nc4ccccc4s3)C(=O)C2)cc1, Cc1cc(NC(=O)CN2C(=O)NC(C)(CCc3ccccc3)C2=O)no1 (centres undefined), Cc1ccc(C(=O)NCCNC(=O)c2ccccc2)cc1, Cc1ccnc(N)c1, O=C(NCCOCc1ccc(Cl)cc1)c1ncn[nH]1, O=C(Nc1ccc2c(c1)CCC2)c1ccc(Br)s1, CCOC(=O)CN/C=C(\C#N)c1ccc(F)cc1, CCOC(=O)c1cn(Cc2cccc(C)c2)nn1, Cc1ccc(CNC(=O)CC2Sc3ccccc3NC2=O)cc1 (centres undefined), Nc1[nH][nH]c(=O)c1N=Nc1ccc2c(c1)OCO2, CN1CCN(c2ccc(CNS(=O)(=O)c3cccc(F)c3)cc2)CC1, CCOC(=O)C(C)Sc1nnc(CSc2nc3nc(C)cc(C)n3n2)o1 (centres undefined), COc1ccccc1OCC(=O)OCn1c(SC)nnc(C)c1=O, Cc1ccc(N(C(=O)Cc2cccs2)C(C(=O)NCC2CCCO2)c2ccncc2)cc1 (centres undefined), COc1ccc(N=C2SC(C(=O)Nc3ccc(F)cc3)CC(=O)N2C)cc1 (centres undefined), CCCNCc1cc(OCC)c(OCC(=O)Nc2ccccc2)cc1Br, CN(c1ccc(OCC(=O)OCC(=O)Nc2cccc([N+](=O)[O-])c2)cc1)S(=O)(=O)c1ccc(F)cc1, CCOC(=O)/C(=N\Nc1ccccc1[N+](=O)[O-])c1csc(Nc2ccccc2)n1, O=C(OCc1ccccc1F)c1ccc2c(c1)OCCO2, O=c1cnnc(Nc2ccccc2F)[nH]1, CN(C)S(=O)(=O)c1ccc2oc(SCC(=O)Nc3ccccc3F)nc2c1, Cc1cc(/C=N/n2cnnc2)c(C)n1-c1cccc(C(=O)O)c1, CC1CCC(N2CC(=O)N(Cc3ccc4c(c3)OCO4)C(c3ccc(F)cc3)C2=O)CC1 (centres undefined), COc1ccccc1N(C)S(=O)(=O)c1ccc(Cl)c(C(=O)N2CCC(C(N)=O)CC2)c1, CCOC(=O)C1CCCN(C(=O)CN(c2ccc(OC)cc2)S(=O)(=O)c2c(C)noc2C)C1 (centres undefined), CC(C)C(c1nnnn1Cc1ccccc1)N1CCC(C(N)=O)CC1 (centres undefined), CCOC(=O)C1(Cc2cccc(OC)c2)CCN(C(C)COC)CC1 (centres undefined), CSc1ccc(CNCCN2CCOCC2)cc1, CNc1nnc(-c2ccco2)s1, CC(NC(=O)COC(=O)c1cc(=O)[nH]c2ccccc12)c1ccccc1 (centres undefined), COc1cccc(NC(=O)NCc2ccc(F)cc2)c1, COCCCNC(=O)/C=C/c1ccc(OCc2c(F)cccc2Cl)cc1, O=C(COC(=O)c1cnccn1)Nc1cccc2ccccc12, O=C(N/N=C/c1ccc2c(c1)OCO2)C(=O)N1CCCC1, C=CCNC(=O)COC(=O)CNC(=O)c1cc(Cl)cc([N+](=O)[O-])c1, Cc1ccccc1-n1c(C)cc(/C=C2\NC(=O)NC2=O)c1C, Nc1nc(SCC(=O)N2CCN(S(=O)(=O)c3ccc(Cl)cc3)CC2)n[nH]1, Cc1cc(C)c(NC(=O)c2oc3ccccc3c2COc2ccccc2)c(C)c1, COc1ccc(S(=O)(=O)N2CCOCC2)cc1NC(=O)CSc1ncnc2ccccc12, O=C(Nc1cccc2ncccc12)C(Cl)(Cl)Cl, Cn1ccc(=NC=C(C#N)C#N)c2ccccc21, CC1CCN(S(=O)(=O)c2ccc3ncn(CC(=O)N(C)C4CCCCC4)c(=O)c3c2)CC1, Cn1c(-c2ccc(F)cc2)cnc1SCC(=O)NNC(=O)Cc1ccccc1, CCOc1cc(/C=N/NC(=O)c2ccc(CSc3nncn3C)cc2)ccc1OCC(=O)N1CCOCC1, COC(=O)C(C(=O)OC)C1c2ccccc2C=C(C2CC2)N1C(=O)OC (centres undefined), O=C(NCc1ccccc1Cl)C1CCCO1 (centres undefined), COc1ccccc1N1CCN(c2ccc([N+](=O)[O-])nc2)CC1, COc1ccc(-c2nc(SCC(=O)N3CCOCC3)n[nH]2)cc1, CCCCCC(=O)Nc1ccc(C(=O)N/N=C/c2ccc([N+](=O)[O-])cc2)cc1, COc1ccc(C(=O)Nc2ccc(CN3CCOCC3)cc2)cc1, N#Cc1c2c(c(-c3ccccc3)[nH]c1=O)CCCC2, Cc1ccc(NC(=S)N2CCCC(c3ccccc3)=N2)cc1, CC(=O)Nc1ccc(NC(=O)COc2ncnc3ccccc23)cc1, Cc1cccc(C)c1OCC(O)CN1CCCCC1 (centres undefined), Cc1ccc(/C=N/NC(=O)COc2ccccc2-c2ccccc2)cc1, CN(C)S(=O)(=O)c1cccc(NC(=O)COC(=O)/C=C/c2cccs2)c1, COn1c(-c2ccc(Cl)cc2Cl)nc2ncccc21

Potency, active:
O=C(CSc1nnc(-c2ccco2)n1CC1CCCO1)c1ccccc1 (centres undefined) 25.1 µM, CCN(CC)c1ccc2oc(=O)c(C)nc2c1 1 µM, Cc1cc(NC(=O)c2cccc(N3C(=O)CCC3=O)c2)no1 28.2 µM, O=c1c2cc3c(=O)n(CC4CCCO4)c(=O)c3cc2c(=O)n1CC1CCCO1 (centres undefined) 0.316 µM, COc1ccc(-c2ccc(CCC(=O)O)n2NC(=O)c2ccc(C(C)(C)C)cc2)cc1 2.24 µM, CC1=C(C(N)=O)C(c2sccc2C)n2nnnc2N1 (centres undefined) 20 µM, Cc1ccc2c(c1)N(C(=O)CCC(=O)N1CCc3ccccc3C1)CCO2 20 µM, O=C1COc2ccc(C(=O)COC(=O)C3CC(O)CN3S(=O)(=O)c3ccc(Cl)cc3)cc2N1 (centres undefined) 5.01 µM, O=C(NCCCNc1ccc([N+](=O)[O-])cc1Cl)c1ccccc1F 15.8 µM, CC1=C(C(=O)Nc2ccccc2)C(c2cccs2)C(C#N)=C(SCC#N)N1 (centres undefined) 22.4 µM, O=C(NNC(=S)Nc1ccccc1)c1cccc(S(=O)(=O)N2CCOCC2)c1 28.2 µM, COc1ccc(CCN2C(=O)C3CC=C(C)CC3C2=O)cc1OC (centres undefined) 17.8 µM, S=c1[nH]nc(Nc2ccccc2)s1 6.31 µM, CN(C)S(=O)(=O)c1ccc(NC(=O)COC(=O)Cn2[nH]c(=O)c3ccccc3c2=O)cc1 28.2 µM, COc1ccccc1N1CCN(/N=C\C(Br)=C\c2ccccc2)CC1 5.62 µM, COc1ccc(-c2nnn(Cc3nc(N)nc(N4CCCCC4)n3)n2)cc1 0.562 µM, O=C(/C=C/c1ccc(Cl)cc1Cl)c1cccnc1 10 µM, CCc1ccc(NC2Nc3cc(C)nn3S2)cc1 (centres undefined) 10 µM, Cc1[nH][nH]c(=O)c1C(c1ccc(-c2ccc(Cl)cc2)o1)c1c(C)[nH][nH]c1=O 22.4 µM, Cc1cccc2cc(CN(Cc3nnnn3Cc3ccccc3)C3CCCC3)c(=O)[nH]c12 15.8 µM, COc1ccccc1-n1c(=S)[nH]c2c(sc(=S)n2-c2ccc(C)cc2C)c1=O 8.91 µM
